The nature of test [1]: NCI Yeast Anticancer Drug Screen. Data for the mec2-1 strain (AID 157). The note with it: S. cerevisiae mec2-1 strain, at 50.0 µM, active compounds read high. The method, boiled down: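 Yeast mec2-1 mutant treated with compound. Readout: growth inhibition vs vehicle controls.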
Test [2] in a line: NCI Yeast Anticancer Drug Screen. Data for the sgs1 mgt1 strain (AID 161).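 Further: 0% = growth of cultures given vehicle only.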 The note with it: S. cerevisiae sgs1 mgt1 strain, at 50.0 µM, active compounds read high. The method, boiled down: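 Read-out: growth inhibition vs vehicle controls. Cells: mutant yeast strain deficient in DNA damage repair.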
Test [3] can be described thus: NCI Yeast Anticancer Drug Screen. Data for the cln2 rad14 strain (AID 165).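 Further: 0% = growth equal to vehicle treated cultures.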 The note with it: S. cerevisiae cln2 rad14 strain, at 50.0 µM, active compounds read high. The procedure, abridged:
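cln2 rad14 yeast strain; compound exposure; growth inhibition read vs vehicle controls.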

The nature of test [4]: NCI Yeast Anticancer Drug Screen. Data for the bub3 strain (AID 167). The conditions noted are these: S. cerevisiae bub3 mutant strain, at 50.0 µM, active compounds read high. The method, boiled down: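 Inhibition values come from growth of compound-treated mutant yeast normalised to vehicle-treated controls.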
Test [5] in a line: NCI Yeast Anticancer Drug Screen. Data for the mlh1 rad18 strain (AID 175). The conditions noted are these: S. cerevisiae mlh1 rad18 strain growth inhibition; at 50.0 µM; active compounds read high. The method, boiled down: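 Yeast w/ defined DNA-repair lesions; compound exposure; growth vs vehicle controls → % inhibition.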

Among the data in PubChem BioAssay (NCI) are growth inhibition values, retold here.

SMILES strings stand for the structures. This is part of a sample that, as a whole, favours compounds with a hit. Of some 79,000 tested, about 15% had one in any assay. Values without a mark were called inactive. Active and inactive are the calls of the source. No stated cut-off is given here; in the data, active means growth inhibition above about 70%; inactive means the rest. Where a SMILES comes first, the peptide text is derived from it. The star is where a group is joined. Cbz = O=C(OCc1ccccc1)*; Boc = CC(C)(C)OC(=O)*; OBn = c1ccc(CO*)cc1; Bn = c1ccc(C*)cc1

For the compound `Cc1cc2c(C(C)C)c(O)c(O)c(C=Nc3cccc(O)c3)c2c(O)c1-c1c(C)cc2c(C(C)C)c(O)c(O)c(C=Nc3cccc(O)c3)c2c1O`, in test [1], the growth inhibition is 26%.
As to `COc1cc(OC)c2nc3ccccc3c(NCCC[N+](C)(C)[O-])c2c1[N+](=O)[O-]`, the growth inhibition in test [1] is -33.6%; in test [2], -12.9%; in test [3], -22.2%; in test [4], -14.2%; in test [5] it was -17.8%.
Take `O=[N+]([O-])c1ccc(N/N=C/C2CC=CCC2)c([N+](=O)[O-])c1` (centres undefined): the growth inhibition is -6.8% in test [1]; -8.55% in test [2]; -13.1% in test [3]; -5.65% in test [4]; 5.25% in test [5].
On to `CC12CCC3C(CCC4CC(OC5CCCCO5)CCC43C)C1CC/C2=C/C#N` (centres undefined), for which the growth inhibition in test [1] is -7.5%; in test [2], 10.1%; in test [3], 10.3%; in test [4], 1.75%; in test [5], -2.65%.
For the compound `C(=C\P(c1ccccc1)c1ccccc1)/P(/C=C/P(c1ccccc1)c1ccccc1)c1ccccc1`, the growth inhibition in test [1] is -14.8%; in test [2] it was -42.1%; in test [3] it was 8.15%; in test [4], -18.9%; in test [5], -28.1%.
On the same counts, the results for `COc1ccc(Br)cc1/C=N\NC(=O)c1ccccc1N(C)C` are -11.6%, -10.8%, 6.6%, -3.05% and -4.25%.
Consider `c1ccc(CN[C@]23C4C5CC6C7C5C2C7[C@@](NCc2ccccc2)(C64)N3Cc2ccccc2)cc1` (some centres undefined), for which the growth inhibition in test [1] is -1.05%; in test [2], -11.8%; in test [3], -37.4%; in test [4], -0.85%; in test [5], 5.25%.
The like results for `c1ccc2c(C3=NCCO3)cccc2c1` were, in that order, 9.7%, 8.3%, -34.6%, 4% and 11.8%.
As to `CN1CNc2nc(N)n(C)c(=O)c2C1`, the growth inhibition in test [1] is -4.7%; in test [2], 11.4%; in test [3] it was 11.8%; in test [4], -6.5%; in test [5], 8.2%.
The like results for `CCOC(=O)C1(C)Sc2ccccc2N=C1c1ccccc1` (centres undefined) were, in that order, 48.5%, 45.5%, 7.35%, 26.1% and 17.6%.
Take `Cc1ccc(S(=O)(=O)CC(=O)NC(N)=O)cc1`: the growth inhibition in test [1] was -1.1%; in test [2], -5.2%; in test [3], -2.1%; in test [4], -1.15%; in test [5], -7.3%.
On the same counts, the results for `CC(O)C(=O)N1CCOCC1` (centres undefined) are -3.65%, -0.7%, -24.9%, 4.25% and -23.3%.
On the same counts, the results for `O=C(Cl)C=Cc1ccc([N+](=O)[O-])cc1` (mixture of isomers) are 6.7%, -0.25%, -6.65%, 2.15% and 1.95%.
Regarding `S=C1CNC(=S)CN1`, the growth inhibition is -21.9% in test [1]; 0.7% in test [2]; 8.75% in test [3]; 10.8% in test [4]; -22.9% in test [5].
`C1=Nc2ccccc2/C1=C/c1ccc2c(c1)OCO2`: the growth inhibition in test [1] is 11.7%; in test [2], -6.9%; in test [3] it was -55.6%; in test [5], 8.5%.
Turning to `CCCCCCCc1cc(OC(=O)c2c(C)cc(OC)cc2O)cc(O)c1C(=O)O`, the growth inhibition in test [1] is -16.2%; in test [2], 8.65%; in test [3] it was -10%; in test [4], -14.2%; in test [5] it was 16.8%.
As to `O=C(C(O)c1ccccc1)N1CCCCC1` (centres undefined), the growth inhibition in test [1] was 14.2%; in test [2] it was -2.95%; in test [3], 9.85%; in test [4], 4.3%; in test [5] it was 21.6%.
For the compound `CCOC(=O)/C(C#N)=C\N(C)C`, the growth inhibition in test [1] is -12.7%; in test [2], 5.65%; in test [3] it was 5.65%; in test [4], 9.65%; in test [5], 13.5%.
For the compound `COc1c(OC(C)=O)cc(Cl)c(C=O)c1[N+](=O)[O-]`, the growth inhibition in test [1] is 2.4%; in test [2] it was 19.3%; in test [3] it was 5.8%; in test [4], 1.55%; in test [5], -9.3%.
Take `Cc1cc2c(=O)n(-c3ccc(F)cc3)c(C)nc2c(C(=O)O)c1C`: the growth inhibition is -8.75% in test [1]; -0.6% in test [2]; 10% in test [3]; -14.6% in test [4]; 9.55% in test [5].
As to `CN(CCC[N+](C)(C)C)C(=O)C(c1ccccc1)c1ccccc1`, the growth inhibition in test [1] is -0.25%; in test [2], 19.2%; in test [3], -9.55%; in test [4], 6.35%; in test [5], 2.7%.
On the same counts, the results for `CCOC(=O)C(CCC#N)(NC(C)=O)C(=O)OCC` are -2.35%, 7.4%, -25.3%, 1.7% and -20.9%.
In the case of `Cc1ccc2nc(-c3ccc(Cl)cc3Cl)oc(=O)c2c1`, the growth inhibition in test [1] is 3.8%; in test [2], 20.4%; in test [3], -12.8%; in test [4] it was 20.6%; in test [5] it was -7.15%.
Turning to `CC(C)CC(NC(=O)C(CCC(=O)OCc1ccccc1)NC(=O)OC(C)(C)C)C(=O)NC(COCc1ccccc1)C(=O)NC(Cc1ccccc1)C(=O)O` (centres undefined) (Boc-E(OBn)LS(Bn)F-OH; configuration not given here), the growth inhibition was -4.8% in test [1]; -8.05% in test [2]; 6% in test [3]; 13.3% in test [4]; -10.8% in test [5].
`Cc1cc(-c2cscn2)c(O)c([N+](=O)[O-])c1`: the growth inhibition in test [1] was 3.9%; in test [2], 27.2%; in test [3], 12.4%; in test [4], 1.5%; in test [5], 7.6%.
For `CC(C)C(NC(=O)C(Cc1ccc(O)cc1)NC(=O)OCc1ccccc1)C(=O)O` (stereo not drawn) (Cbz-Tyr-Val-OH; configuration not given here), the growth inhibition in test [1] is -3.25%; in test [2], -3.85%; in test [3], -29.6%; in test [4] it was -3.15%; in test [5], 1.8%.
On the same counts, the results for `CC(=O)NC1C(OCC(=O)NC(C)C(=O)NC(CCC(=O)NCCCCCNc2ccc([N+](=O)[O-])c3[nH]c4ccccc4c(=O)c23)C(N)=O)C(O)C(CO)OC1(C)OCc1ccccc1` (centres undefined) are -3.35%, 1.05%, 21.2%, -12.1% and 18.1%.
The like results for `CC(=O)CC(=O)N1CCN(C(=O)CC(C)=O)C(C)C1` (centres undefined) were, in that order, -58.5%, 6.05%, 1.8%, -11.7% and -6.75%.
In the case of `COc1ccc(Cc2cc3c(cc2OC(C)=O)OCO3)cc1`, the growth inhibition in test [1] was -10.3%; in test [2] it was -5.75%; in test [3], 8.9%; in test [4], 38.2%; in test [5], 7.25%.
The like results for `CCc1c2cc(OC)c(OC)cc2cc2c3cc(OC)c(OC)cc3cc[n+]12` (tested in a mixture with another compound) were, in that order, -22.4%, -20.1%, -20.9%, -42% and -11.7%.
Turning to `CCCCCCCCCCCCCCCCCC(=O)OCCCC`, the growth inhibition in test [1] was -9.9%; in test [2], -20.1%; in test [3] it was -20.4%; in test [4], 0.2%; in test [5], -22%.
On the same counts, the results for `Cc1c(O)c(=O)ccn1C1OC(CO)C(O)C1O` (centres undefined) are 22.9%, 25.5%, -2.9%, 15.8% and 26%.
As to `CCCc1ccc(N=Cc2cc(OC)c(OC)c(OC)c2)cc1`, the growth inhibition in test [1] is 13.3%; in test [2] it was 13.5%; in test [3] it was 4.4%; in test [4] it was -8%; in test [5] it was 21.6%.
The like results for `CC1CC=CCC1C(=O)OC/C=C/COC(=O)C1CC=CCC1C` (centres undefined) were, in that order, -19.9%, 8.65%, -9.9%, 14.9% and -4.65%.
The like results for `S=c1sc2ccccc2n1CN1CCCC1` were, in that order, 0.05%, 29.9%, 11.9%, 8.3% and -6.65%.
Take `O=S(=O)(Nc1ccccc1C(O)c1ccccc1)c1ccccc1` (centres undefined): the growth inhibition in test [1] was 0.8%; in test [2], 12.3%; in test [3], -27%; in test [4], 13.5%; in test [5], 34.4%.
On to `N=[N+]=CC(=O)OCC(N)C(=O)O` (centres undefined), for which the growth inhibition is 82.2% (active) in test [1]; 80.2% (active) in test [2]; 54.6% in test [3]; 13.2% in test [4]; 73.9% (active) in test [5].
The like results for `CCCNCC(O)CNc1ccc(Cl)cc1` (centres undefined) were, in that order, -7.15%, 2.05%, -9.4%, -4.3% and 5.65%.
Consider `COc1ccccc1C(O)c1ccccc1` (centres undefined), for which the growth inhibition in test [2] is 15.3%; in test [3], 11.4%; in test [4], 9.3%; in test [5] it was 3.75%.
For `NC(=O)CNC(=O)[C@@H]1C[C@@H](OCCC(=O)O)CN1C(=O)OCc1ccccc1`, the growth inhibition is -8.75% in test [1]; -24.5% in test [2]; 4.1% in test [3]; 14.5% in test [4]; 4.95% in test [5].
The like results for `COc1cc2ccnc(CCCc3nccc4cc(OC)c(OC)cc34)c2cc1OC` were, in that order, -4.05%, -27.4%, -1.9%, -1.75% and -9.3%.
